# Compound activity: PubChem BioAssay, National Center for Advancing Translational Sciences (NCATS)
# An excerpt weighted towards active compounds, which were near 18% of everything screened.
# TDP1 cell noCPT = qHTS for Inhibitors of human tyrosyl-DNA phosphodiesterase 1 (TDP1): qHTS in cells in absence of CPT; AID 686978, 2013; DT40 Tdp1-/- hTDP1 cells, no CPT, ATP luminescence, 48 h; Potency, µM (series often up to 46.2 µM), for the others: at the top dose activity change, negative = growth inhibition, actives largely listed as inhibitors; 420,000 compounds, 15% hits; note: nearly all actives have a fitted effect of over 55% in size
#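 DT40 Tdp1-/-;hTDP1 cells, no CPT (DMSO vehicle only), 400 cells/well; compounds pin-transferred; ≥48 hr, 37 °C; CellTiter-Glo 30 min RT dark, luminescence read.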
# VDR inh = inhibitors of human vitamin D receptor; 400,000 compounds, 0.93% hits; P11473; AID 504847; VDR-SRC2-3 peptide fluorescence polarization, 2 h; Potency, µM, for inactives: max response, negative = inhibition, actives largely listed as inhibitors
# Target sequence (P11473 whole entry, looked up): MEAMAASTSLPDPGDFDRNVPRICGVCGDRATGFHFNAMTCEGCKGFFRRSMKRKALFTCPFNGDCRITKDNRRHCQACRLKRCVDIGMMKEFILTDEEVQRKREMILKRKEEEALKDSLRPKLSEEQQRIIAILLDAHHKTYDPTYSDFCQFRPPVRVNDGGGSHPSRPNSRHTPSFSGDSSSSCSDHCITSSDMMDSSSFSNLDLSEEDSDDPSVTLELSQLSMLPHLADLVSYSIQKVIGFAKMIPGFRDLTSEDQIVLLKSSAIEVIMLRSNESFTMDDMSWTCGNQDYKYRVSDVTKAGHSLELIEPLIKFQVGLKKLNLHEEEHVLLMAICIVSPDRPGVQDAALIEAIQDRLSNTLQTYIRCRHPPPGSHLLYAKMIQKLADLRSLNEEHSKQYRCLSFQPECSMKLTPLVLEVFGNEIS
#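 The screen uses fluorescence polarization to detect compounds that interfere with recruitment of the SRC2-3 coactivator peptide to VDR; plates are read after 2 h at room temperature.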
# PLK1 PBD block = blocks phosphopeptide binding to human PLK1 polo-box domain; Plk1 PBD binding of FITC phosphopeptide, fluorescence polarization; Potency, µM, for inactives: max response, negative = inhibition, usual class: inhibitors; 360,000 compounds, 2.8% hits; AID 720504; note: series mostly up to about 57 µM; nearly all actives have a fitted effect of over 65% in size
# GCN5L2 inh = inhibitors of human GCN5L2 histone acetyltransferase; Q92830; GCN5L2 HAT assay, ThioGlo1 CoA-SH fluorescence; Potency, µM (titrated, usually from 58.9 µM), for inactives: at the top dose activity change, negative = inhibition, usual class: inhibitors; 390,000 compounds, 0.21% hits
#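 Compounds, pin-transferred from DMSO stocks, meet 20nM GCN5L2 for 15 min before the reaction begins with H3(1-25) peptide (75uM) and acetyl-CoA (70uM). Thiol-reactive ThioGlo1 reports CoA release over 20 min at room temperature.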
# TDP1 inh = blocks human tyrosyl-DNA phosphodiesterase 1. 350,000 compounds, 0.28% hits. Q9NUW8. recombinant TDP1, AlphaScreen DNA substrate cleavage. Potency, µM (top dose mostly 130 µM), for inactives: at the highest dose activity change, negative = inhibition, most hits filed as inhibitors; note: nearly all actives have a fitted effect of over 40% in size
#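 Enzyme-compound mixtures sat 15 min at room temperature, followed by a 5 min reaction with 15 nM final substrate and 10 min with AlphaScreen beads. Recombinant human Tdp1 was used at 1 nM final.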
# DT40 TDP1 CPT = growth inhibition of DT40 Tdp1-/-;hTDP1 cells with camptothecin (screen for TDP1 inhibitors) | chicken DT40 Tdp1-/-;hTDP1 cells + 20 nM CPT, ATP luminescence, 48 h | Potency, µM (top dose mostly 46.2 µM), inactives show top-dose activity change, negative = growth inhibition, usual class: inhibitors | 420,000 compounds, 12% hits; note: nearly all actives have a fitted effect of over 55% in size
#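 Chicken DT40 Tdp1-/- cells complemented with human TDP1, 400 cells/well, exposed to compounds plus 20 nM camptothecin for at least 48 h at 37 C; viability read as ATP content by CellTiter-Glo luminescence.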
# The depositor's hits bear a star; ? = inconclusive; nt = no result shown; ! = not active in a repeat; [ ] = dose if it differs, or a comment. Calls come from the whole dose curve; as a rule, active = well fitted curve in the direction sought with a large enough effect; inconclusive = small, poorly fitted or top-dose-only effect, or another doubt; inactive = no such curve, though single readings can be large; an effect the other way counts as inactive or inconclusive. % is set by controls: 0 for no effect and ±100 for the full control effect; potency is the fitted concentration of half-maximal effect.
SMILES,TDP1 cell noCPT,VDR inh,PLK1 PBD block,GCN5L2 inh,TDP1 inh,DT40 TDP1 CPT
COc1ccc(NC(=O)CCc2c(C)nn(-c3ccc(N4CCCC4)nn3)c2C)cc1Cl,16µM*,7%,nt,0%,6%,?
CCCOC(=O)c1ccc(NC(=O)Cn2nnc3sc4c(c3c2=O)CCC(C(C)(C)C)C4)cc1 (stereo not given),8.2µM*,-3%,nt,-1%,2%,18µM*
CC(C)(C)C(=O)N1CCN(c2ccc(NC(=O)c3ccc4c(c3)OCCO4)cc2)CC1,?,-21%,-5%,-2%,16%,?
COc1ccc(-c2csc3ncnc(N4CCN(c5cccc(OC)c5)CC4)c23)cc1,18µM*,-8%,-1%,-19%,6%,16µM*
COc1ccc(NC(=O)c2cc(S(=O)(=O)N3CCCCC3)ccc2OC)cc1,-11%,1%,-5%,-10%,1%,?
Cc1ccc(OCC(=O)NCC(=O)OCc2cc(=O)n3nc(CC(C)C)sc3n2)cc1,-20%,12%,nt,-9%,10%,-24%
COc1ccc(CNc2nc(-c3cccnc3)nc3ccccc23)c(OC)c1,?,-9%,nt,-23%,nt,?
COc1cccc(-c2nc(C(=O)NCC3CCCO3)cc3c2[nH]c2ccccc23)c1 (stereo not given),2.3µM*,-11%,1%,-1%,nt,2.6µM*
COc1ccccc1/C=C/CN1CCSCC1,-5%,-15%,-2%,-4%,nt,4%
CCn1cc(/C=C/C(=O)Nc2c(C)nn(Cc3ccccc3)c2C)cn1,9.2µM*,-14%,-9%,-4%,3%,?
CN(c1ccccc1)S(=O)(=O)c1cccc(NC(=O)C2=NN(c3ccccc3)C(=O)CC2)c1,13µM*,-8%,-5%,-8%,4%,?
CC(=O)NC(C)(c1ccccc1)c1nc(-c2cccc(C#N)c2)cs1 (stereo not given),?,nt,-9%,nt,nt,?
CNC(=O)OCc1nc(SC2CCCCO2)n(C)c1COC(=O)NC (stereo not given),-10%,nt,-14%,nt,nt,?
O=C(Cc1ccc(S(=O)(=O)N2CCOCC2)s1)Nc1cc(C(F)(F)F)ccc1N1CCCC1,21µM*,12%,-3%,-10%,-13%[0.505 µM],?
N#Cc1sc(C(N)=O)c(-c2ccccc2)c1-c1ccccc1,-27%,6%,-5%,-5%,0%,-28%
Cc1ccc(C(CC(=O)NCCCN(C)C)c2ccc(OC(C)C)cc2)cc1 (stereo not given),?,-4%,1%,-3%,nt,?
CCc1nc2c(OCc3ccc(F)cc3)cccn2c1N(C)C(=O)c1ccc(C)cc1,?,nt,-10%,nt,nt,15µM*
Cc1cc2c3c(cccc3n1)C(=O)c1ccccc1-2,?,-10%,nt,nt,14%,?
NC(=O)CC(NC(=O)Cc1ccc(Br)cc1)c1ccc(N2CCCCCCC2)c([N+](=O)[O-])c1 (stereo not given),-23%,-18%,-13%,1%,nt,?
Cc1cccc(CS(=O)(=O)Cc2ccc(C(=O)NCCc3ccccc3)o2)c1,?,-18%,27µM*,-1%,3%,?
O=C(CN1C(=O)/C(=C2/SC(=S)N(CCS(=O)(=O)O)C2=O)c2ccccc21)Nc1cccc(Br)c1,-18%,?,27µM*,?,nt,5%
Cn1c(=O)c2[nH]c(SCc3ccccn3)nc2n(C)c1=S,nt,nt,nt,-13%,1%,nt
CC(C)OCCCNC(=O)c1c(N)n(/N=C/c2ccccn2)c2nc3ccccc3nc12,23µM*,1%,-5%,2%,3%,?
COc1ccc(C2CCCN2C(=O)Nc2ccc(Cl)cc2)cc1OC (stereo not given),?,-5%,3%,-4%,5%,?
Cc1ccc(S(=O)(=O)N(CC(=O)NCc2cccnc2)c2ccc(F)cc2)cc1,18µM*,-3%,-17%,0%,10%,-25%
SMILES,TDP1 cell noCPT,VDR inh,PLK1 PBD block,GCN5L2 inh,TDP1 inh,DT40 TDP1 CPT
CCCCC(C(=O)O)C(C)CC(=O)Nc1nncs1 (stereo not given),?,-23%,21µM*,-5%,4%,?
CC1(C)[C@@H](OC(=O)CCC(=O)O)CC[C@@]2(C)[C@H]1CC[C@@]1(C)[C@H]2C(=O)C=C2[C@H]3C[C@](C)(C(=O)O)CC[C@]3(C)CC[C@@]21C,nt,?,nt,0%[21.4 µM],3%[56.1 µM],nt
O=C(NCCc1cccc(F)c1)C1CCC(=O)N(CCCc2ccccc2)C1 (stereo not given),?,7%,5%,0%,3%[56.1 µM],18µM*
O=C1c2ccccc2C(=O)c2c(O)ccc(O)c21,-10%[9.04 µM],45µM*,nt,nt,14%,-6%[9.04 µM]
COC(=O)C1CC(=O)c2sccc2C1 (stereo not given),-4%,5%,-4%,1%,0%,12%
CCOc1cc(CNCCO)cc(Br)c1OCc1ccc(Cl)cc1,?,-13%,-10%,2%,6%,26µM*
CN(Cc1ccc2c(c1)CN(C(=O)c1cccc(N(C)C)c1)CCO2)Cc1cc(C2CC2)n[nH]1,23µM*,nt,nt,nt,nt,1%[9.04 µM]
O=C(Nc1ccccc1N1CCN(c2ccccc2)CC1)C12CC3CC(CC(C3)C1)C2,21µM*,12%,-2%,-12%,7%,?
CCN1C(=O)[C@H]2[C@@H](c3ccc(C)cc3)N[C@]3(CCCN(Cc4ccc(C)cc4)C3=O)[C@H]2C1=O,3%,nt,-7%,nt,nt,?
CCc1nc2c(OCc3cccc(Cl)c3)cccn2c1N(C)C(C)=O,?,nt,-10%,nt,nt,?
Cc1cc(NC(=O)c2cccnc2)ccc1NC(=O)c1cc2ccccc2o1,10µM*,-7%,5%,-22%,1%,13µM*
CCCc1cc(C(=O)O)c2ccccc2n1,1%,6%,-8%,?,7%,-1%
O=C(COC(=O)c1ccccc1OCCOc1ccccc1)Nc1ccc(Br)cc1,-1%,nt,nt,nt,nt,-6%
Cn1c(SCC(=O)NC(c2ccccc2)c2ccccc2)nnc1-c1cccs1,?,?,27µM*,-3%,8%,?
Cc1noc(C)c1C(=O)N1CCN(c2ccc(OCc3ccccc3)cc2)CC1,16µM*,-29%,0%,-1%,nt,15µM*
CC(C)=CCNc1ncnc2c1c(C#N)cn2C1OC(CO)C(O)C1O (stereo not given),4.1µM*,7%,1%,nt,nt,5.8µM*
COc1ncc2nc(-c3cn(C)c4ccccc34)c(=O)n(CCc3ccccc3)c2n1,7%,-1%,nt,-3%,nt,10%
CCSc1nc(-c2ccccc2F)nc2c1Cc1c(CO)cnc(C)c1O2,-25%,-6%,nt,0%,5%,-14%
COc1ccc2ccccc2c1CN1CCN(C(=O)c2ccccc2)CC1,15µM*,-1%,-11%,-6%,5%,?
